Screening data (PubChem BioAssay)
Rows were chosen to be rich in hits. Some 4% of all compounds tested hit in one or more screens of this group.
Peg3 prom inh – reduces Peg3 promoter-driven luciferase expression in HeLa. HeLa PEG-Prom luciferase reporter, luminescence, overnight. inhibition, % at 20 µM. 360,000 tested, 1.7% active. AID 588405;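 active = inhibition of at least 50% at 20 µM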
TWEAK-Fn14 inh – blocks TWEAK-Fn14 interaction in a reporter cell assay. TWEAK-stimulated Fn14 reporter cells, luciferase luminescence, 8 h. inhibition, % at 10 µM. 360,000 tested, 2% active; in the data active = inhibition above about 50%
TROY NFkB inh – TROY signaling inhibition; Q293 LMP1-TROYcd NF-kB luciferase reporter, 4 h; inhibition, % at 10 µM; 360,000 tested, 0.98% active;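 active = compounds whose plate-normalised and pattern-corrected inhibition of the luciferase reporter signal at the single screening dose is 50% or more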
HIF-2a block – inhibitors of HIF-2a. 786-0 RCC cells HIF-2a reporter, luciferase luminescence, overnight. AID 624352. inhibition, % at 18.8 µM. 360,000 tested, 0.72% active;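 active = inhibition of the luminescence signal of 40% or more relative to plate controls, in a single-dose primary screen at 18.75 µM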
CF NFkB inh – inhibitors of cystic fibrosis induced NF-kB; 360,000 tested, 0.86% active; inhibition, % at 5 µM; KKLEB NF-kB-GFP reporter, PAF-induced, GFP fluorescence overnight;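 active = at least 50% inhibition at 5 µM, scaled per plate between neutral and stimulator controls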;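 also: PAF is a Pseudomonas aeruginosa culture filtrate used as stimulus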
KKLEB cytotox – reduces viability of KKLEB cystic fibrosis airway cells; 360,000 tested, 0.36% active; AID 602141; activity change (cytotoxicity), % at 5 µM; KKLEB CF airway cells viability, ATPlite luminescence, overnight; stronger effect = lower value; cells stimulated with P. aeruginosa culture filtrate;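 active = corrected activity change at or below -50% at 5 µM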
CF NFkB conf – CF NF-kB inhibition confirmation, single concentration | 1,300 tested, 64% active | KKLEB CF airway cells, PAF-induced NF-kB-GFP fluorescence, overnight | shares compounds with CF NFkB inh | inhibition, % at 5 µM; in the data active = inhibition above about 40%;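 also: stimulus PAF is a Pseudomonas aeruginosa filtrate and not platelet activating factor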
Each line names hits and unclear results; the compound was inactive in the other large screens (follow-up assays come after a bar, where shown).

C/C(=C\c1ccccc1F)C(=O)c1c(C)cc(C)[nH]c1=O	none
Cc1ccc(N(C)C(=O)c2cc(S(=O)(=O)N3CCCCC3)c[nH]2)cc1	CF NFkB inh 50.3 | CF NFkB conf 56.4
CC(NC(=O)Nc1ccc(Cl)cc1)c1ccccc1 (stereo not given)	none
Cc1cc(C)cc(N2C(=O)CC(Sc3nnnn3-c3ccccc3)C2=O)c1 (stereo not given)	Peg3 prom inh 108.2, CF NFkB inh 56.6 | CF NFkB conf inactive
CCc1ccccc1NC(=O)C1(S(=O)(=O)c2ccc(C)cc2)CC1	none
Cc1c(CNCC(C)c2ccccc2)c(C(=O)O)c(C)n1Cc1ccccc1 (stereo not given)	none
CCc1nc(Cl)c(C#N)c2c1CCCC2	CF NFkB inh 54.6 | CF NFkB conf 75.2
CC(=O)OCCN1c2ccccc2Sc2cnccc21	CF NFkB inh 65.1 | CF NFkB conf 66.5
O=C(OCCN1C(=O)c2ccccc2C1=O)c1cc(S(=O)(=O)N2CCOCC2)ccc1Cl	none
CC(=O)O[C@]1(C(C)=O)CC[C@H]2[C@@H]3C=C(C)C4=CC(=O)CC[C@@H]4[C@H]3CC[C@@]21C	none
CCCCN1C(=O)C(=O)c2cc(Cl)ccc21	CF NFkB inh 63.4 | CF NFkB conf 47.1
CC1Sc2ccc(Cl)cc2-c2nc(N)ncc21 (stereo not given)	CF NFkB inh 66.4 | CF NFkB conf 76.7
CN(C)CCCNC(=O)c1cc2sc3ccccc3c2s1	none
CCOc1ccc(C(=O)N[C@H](C(=O)Nc2ccc(S(=O)(=O)Nc3nccs3)cc2)C(C)C)cc1	none
CC(=O)c1c(C)n(-c2ccccc2)c2ccc(O)cc12	CF NFkB inh 59.4 | CF NFkB conf 72.3
CC[C@@H](C(=O)[C@@H](C)[C@@H](O)[C@H](C)[C@@H]1O[C@@H]([C@@H](CC)C(=O)O)CC[C@@H]1C)[C@H]1O[C@]2(C=C[C@@H](O)[C@]3(CC[C@@](C)([C@H]4CC[C@](O)(CC)[C@H](C)O4)O3)O2)[C@H](C)C[C@@H]1C	Peg3 prom inh 101.0, TWEAK-Fn14 inh 55.6, TROY NFkB inh 50.9, CF NFkB inh 68.7 | CF NFkB conf 104.8
COc1ccccc1-c1cc(C(F)(F)F)nc(N2CCCC2)n1	none
Cc1c(C)c2ccc(OCC(=O)Nc3ccc(S(N)(=O)=O)cc3)c(C)c2oc1=O	none
COC(=O)N1C(=O)[C@@](Cc2ccccc2)(c2ccccc2)N1C(=O)OC	CF NFkB inh 56.6 | CF NFkB conf 54.6
CC1(O)CC(c2ccc(Cl)cc2)=NN1C(=O)c1ccc(Cl)cc1 (stereo not given)	CF NFkB inh 58.1 | CF NFkB conf 76.0
CCCn1c(Nc2cccc(OC)c2)nc2ccccc21	none
CC(=O)c1ccc(-n2c(C)c(C(C)=O)c3cc(O)ccc32)cc1	CF NFkB inh 55.6 | CF NFkB conf 66.3
Cc1cc(C)c(C#N)c(SCC(=O)c2ccc(Cl)cc2Cl)n1	Peg3 prom inh 60.0, TWEAK-Fn14 inh 57.3, CF NFkB inh 71.6 | CF NFkB conf 67.2
Fc1cccc(NCCc2c[nH]c3ccccc23)n1	none
CC(C)Cc1nc(Cl)c(C#N)c2c1CCCC2	none
Cc1ccc(-c2nc3cc(C)c(Br)c(C)n3c2Cc2ccsc2)cc1	none (no result: Peg3 prom inh, CF NFkB inh, KKLEB cytotox)
Cc1nn(CC(=O)NCCCN2CCN(Cc3ccccc3)CC2)c(=O)c2cc(-c3ccccc3)nn12	none
O[C@H]1C[C@H](c2ccc(Cl)cc2)N(Cc2cccs2)C[C@@H]1n1cc(-c2ccc(F)cc2)nn1	none
Cc1ccc(S(=O)(=O)NC23CC4CC(CC(C4)C2)C3)cc1	none
Cc1cccc(Sc2ccc([N+](=O)[O-])cc2[N+](=O)[O-])n1	none
COC(=O)c1sc(-c2ccc(Cl)cc2)cc1NC(=O)c1ccccc1C(=O)O	none
COc1ccc(-n2nc3c(N4CCC(C(=O)NCc5ccco5)CC4)nnc(C)c3c2C)cc1	none
C=CCN1c2ccccc2Sc2cnccc21	TWEAK-Fn14 inh 55.7, CF NFkB inh 79.6 | CF NFkB conf 90.8
CCc1ccc([C@@H]2CC(=O)[C@@H]3CN(S(=O)(=O)c4ccccc4C)[C@H](c4ccc(Cl)cc4)C[C@@H]3N2S(=O)(=O)c2ccc(C)cc2)cc1	CF NFkB inh 51.4 | CF NFkB conf inactive
COc1cc(/C=N/NC(=O)Nc2cccc3nsnc23)cc(OC)c1OC	CF NFkB inh 63.9 | CF NFkB conf 77.4
Cc1nc2sc3c(NCc4ccco4)ncnc3c2c2c1COC(C)(C)C2	TWEAK-Fn14 inh 87.0, TROY NFkB inh 55.0, CF NFkB inh 72.3 | CF NFkB conf inactive
CC(=O)c1ccc(NC(=O)CN2CCN(CC(=O)Nc3ccc(C(C)=O)cc3)CC2)cc1	none
